# Reference: PubChem BioAssay (Tox21)
# Where “and” joins values, the source holds several entries; their conditions need not be identical. Identical values can stand only once. Results filed as inconclusive are left out. Entries that show only a call come without a potency. Some structures have more than one record in an assay (separate samples or runs), and their calls can disagree. Calls of active or inactive are those of the source. Unless noted, calls follow the shape of the dose curve; as a rule, active = well fitted curve in the direction sought with a large enough effect in the repeat runs; inconclusive = weak or mixed curves; inactive = no such curve, though single readings can be large; an effect the other way counts as inactive or inconclusive.
# Columns and labels:
# [1] = qHTS assay to identify small molecule agonists of the estrogen receptor alpha (ER-alpha) signaling pathway in the presence of an antagonist - cell viability counter screen (AID 1259386);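 also: series mostly up to about 92 µM; cells exposed to compounds for 22 h at 37 °C before the viability read; nearly all actives have a fitted effect of over 30% in size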
# How it was run: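 Steps: 5-day stripped-FBS culture; seed and incubate 24hr; add ICI-182,780 (10.0nM final); pin 15-point compound titration; incubate 22hr at 37C; add CellTiter-Fluor at 21hr; read fluorescence.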
# [2] = target: Progesterone receptor (Homo sapiens) (UniProt P06401); experiment: qHTS assay to identify small molecule agonists of the progesterone receptor (PR) signaling pathway (AID 1346784; calls by dose curve; also: nearly all actives have a fitted effect of over 30% in size; also: potency is read from the fitted curve at half-maximal effect)
# How it was run: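 Using charcoal-stripped serum (2%) to limit endogenous steroids, PR-UAS-bla HEK 293T cells received compounds for 16 hr at 37C after 6 hr plating; beta-lactamase FRET fluorescence was recorded following 2 hr substrate loading at room temperature.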
# [3] = qHTS assay to identify small molecule agonists of the progesterone receptor (PR) signaling pathway - cell viability counter screen (AID 1346799; calls by dose curve; also: nearly all actives have a fitted effect of over 45% in size; also: potency is read from the fitted curve at half-maximal effect)
# How it was run: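 Cytotoxicity in PR-bla HEK293T cells: 16 h compound, 37C; CellTiter-Glo added post-FRET read; luminescence after 30 min RT.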
# [4] = qHTS assay to identify small molecule antagonists of the TGF-beta/Smad signaling pathway - cell viability counter screen (AID 1346824); also: nearly all actives have a fitted effect of over 50% in size
# How it was run: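 Cytotoxicity counter-screen run in the same wells as the beta-lactamase Smad reporter read: CellTiter-Glo luminescence after 30 min at room temperature. HEK 293T SBE-bla cells had 5 hr compound exposure at 37 C with TGF-beta1 (0.25 ng/mL stock).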
# [5] = qHTS assay to identify small molecule agonists of the TGF-beta/Smad signaling pathway - cell viability counter screen (AID 1346829); also: top concentration of the series differs between compounds; nearly all actives have a fitted effect of over 45% in size
# How it was run: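 HEK 293T SBE-bla line, 5 hr compound exposure at 37 C, multiplexed CellTiter-Glo viability read by luminescence.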
# [6] = target: Thyrotropin-releasing hormone receptor (Homo sapiens) (UniProt P34981); experiment: qHTS assay to identify small molecule antagonists of the thyrotropin-releasing hormone receptor (TRHR) signaling pathway (AID 1346877; active = well fitted inhibition curve with a large enough effect in the repeat runs, not every such curve was filed as active; also: series mostly up to about 51 µM)
# How it was run: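 Human TRHR in HEK293 cells; inhibition of the intracellular calcium rise triggered by 1 nM TRH was followed by fluorescence over 3 min. Compounds were run at 15 concentrations, three replicates each.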
# [7] = target: Thyrotropin-releasing hormone receptor (Homo sapiens) (UniProt P34981); experiment: qHTS assay to identify small molecule agonists of the thyrotropin-releasing hormone receptor (TRHR) signaling pathway (AID 1346891; calls by dose curve;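 also: HEK293 cells expressing TRHR with calcium dye readout; series mostly up to about 58 µM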)
# How it was run: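 In 1536-format, 1500 TRHR-Hek293 cells per well grew 18 h, took up calcium dye for 2 h at 37 °C, received compound, and were read kinetically; 15-point titrations, triplicates.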
# [8] = Caspase-3/7 induction in HepG2 cells by small molecules, qHTS assay (AID 1346978); also: nearly all actives have a fitted effect of over 15% in size
# How it was run: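 Caspase-3/7 induction was measured by Caspase-Glo 3/7 luminescence (30 min, room temperature) after a 17 hr compound exposure of wild-type HepG2 cells seeded at 2,000 per well and pre-incubated 5 hr.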
# [9] = Caspase-3/7 induction in CHO-K1 cells by small molecules, qHTS assay (AID 1346980); also: nearly all actives have a fitted effect of over 15% in size
# How it was run: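 Luminescent Caspase-Glo 3/7 read (30min, room temperature) quantified apoptosis induction. Cells were wild-type CHO-K1, treated with compound for 17hr at 37 C and 5% CO2.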
# [10] = Caspase-3/7 induction in HepG2 cells by small molecules, qHTS cell viability counter screen (AID 1346981); also: nearly all actives have a fitted effect of over 30% in size; also: potency is read from the fitted curve at half-maximal effect
# How it was run: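 The parent HepG2 line is plated at 2,000 cells per well and rested 5 hr before compound pinning from DMSO stocks. Following a 16-hr treatment at 37 C, a fluorogenic live-cell substrate (CellTiter-Fluor) reports viability after 1 hr.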
# [11] = target: Nuclear receptor subfamily 1 group I member 2 (Homo sapiens) (UniProt O75469); experiment: Human pregnane X receptor (PXR) small molecule agonists, qHTS assay (AID 1346982); also: nearly all actives have a fitted effect of over 35% in size; also: potency is read from the fitted curve at half-maximal effect
# How it was run: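 After plating in 5% charcoal-stripped FBS and a 5 hr rest, PXR-Luc HepG2 cells received compounds in DMSO. Following 24 hr at 37 C, ONE-Glo was added and light output read.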
# [12] = target: Cytochrome P450 2D6 (Homo sapiens) (UniProt P10635); experiment: Cytochrome P450 Family 2 Subfamily D Member 6 (CYP2D6) small molecule antagonists: luciferase reporter qHTS assay (AID 1671196); also: nearly all actives have a fitted effect of over 50% in size; also: potency is read from the fitted curve at half-maximal effect
# How it was run: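 Quantitative HTS of Tox21 chemicals against CYP2D6 using a luminescent proluciferin substrate. After NADPH addition, 1 h room-temperature reaction; luminescence recorded 20 min post detection reagent.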
# [13] = target: Progesterone receptor (Homo sapiens) (UniProt P06401); experiment: qHTS assay to identify small molecule antagonists of the progesterone receptor (PR) signaling pathway (AID 1346795; active = well fitted inhibition curve with a large enough effect in the signal ratio in the repeat runs, not every such curve was filed as active; the % refers to the signal ratio; also: potency is read from the fitted curve at half-maximal effect)
# How it was run: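 Inhibition of R5020-induced (1 nM final) beta-lactamase reporter signal in PR-UAS-bla HEK293T cells was scored by FRET fluorescence after overnight (16 hr) compound treatment.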
# [14] = qHTS assay to identify small molecule agonists of the TGF-beta/Smad signaling pathway (AID 1346859; active = well fitted activation curve with a large enough effect in the signal ratio in the repeat runs, not every such curve was filed as active; the % refers to the signal ratio; also: potency is read from the fitted curve at half-maximal effect; as to activation: series mostly up to about 77 µM)
# How it was run: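 Stable Smad binding element-beta-lactamase HEK 293T cells; 5 hr compound exposure at 37 C under 5% CO2; 2 hr room-temperature substrate step; fluorescence excited at 405 nm, collected at 460 nm and 530 nm.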
# [15] = qHTS assay to identify small molecule antagonists of the progesterone receptor (PR) signaling pathway - cell viability counter screen (AID 1346798); also: nearly all actives have a fitted effect of over 50% in size; also: potency is read from the fitted curve at half-maximal effect
# How it was run: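 ATP content as viability readout: CellTiter-Glo luminescence, 30 min room temperature, in PR-UAS-bla HEK293T cells after 16 hr compound/R5020 treatment at 37C and 5% CO2.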
# [16] = Human pregnane X receptor (PXR) small molecule agonists, qHTS cell viability counter screen (AID 1346977); also: nearly all actives have a fitted effect of over 50% in size; also: potency is read from the fitted curve at half-maximal effect
# How it was run: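 Readout is CellTiter-Fluor fluorescence from PXR-Luc HepG2 cells. Plated cells rested 5hr, then were treated with compounds for 24hr at 37C and 5% CO2, with reagent present during the last hour.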
# [17] = target: Nuclear receptor subfamily 1 group I member 2 (Homo sapiens) (UniProt O75469); experiment: CYP3A4 induction through human pregnane X receptor (PXR) by small molecules, qHTS assay (AID 1346984); also: nearly all actives have a fitted effect of over 40% in size
# How it was run: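 Human PXR activation is tracked via CYP3A4 promoter-luciferase in DPX-2 (HepG2) cells. Compounds treat cells for 24hr at 37C, and luminescence is read after One-Glo.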
# [18] = target: Nuclear receptor subfamily 1 group I member 2 (Homo sapiens) (UniProt O75469); experiment: Human pregnane X receptor (PXR) activation by small molecules, qHTS assay (AID 1346985); also: nearly all actives have a fitted effect of over 40% in size; also: potency is read from the fitted curve at half-maximal effect
# How it was run: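 DPX-2 cells (HepG2 co-transfected with a PXR response element and a CYP3A4-promoter luciferase construct) were seeded at 2,000 per well, rested 5 hr at 37C, then exposed to DMSO-dissolved compounds for 24 hr. Activation was read as luciferase luminescence.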
# [19] = Caspase-3/7 induction in CHO-K1 cells by small molecules, qHTS cell viability counter screen (AID 1346979); also: nearly all actives have a fitted effect of over 35% in size; also: potency is read from the fitted curve at half-maximal effect
# How it was run: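 To flag cytotoxic compounds, treated CHO-K1 wild-type cells were given CellTiter-Fluor at 16hr and read fluorescently after 1hr at 37C; the caspase-3/7 luminescence was measured in these same wells.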
# Chain of Cytochrome P450 2D6 (Homo sapiens) (P10635 whole entry, looked up): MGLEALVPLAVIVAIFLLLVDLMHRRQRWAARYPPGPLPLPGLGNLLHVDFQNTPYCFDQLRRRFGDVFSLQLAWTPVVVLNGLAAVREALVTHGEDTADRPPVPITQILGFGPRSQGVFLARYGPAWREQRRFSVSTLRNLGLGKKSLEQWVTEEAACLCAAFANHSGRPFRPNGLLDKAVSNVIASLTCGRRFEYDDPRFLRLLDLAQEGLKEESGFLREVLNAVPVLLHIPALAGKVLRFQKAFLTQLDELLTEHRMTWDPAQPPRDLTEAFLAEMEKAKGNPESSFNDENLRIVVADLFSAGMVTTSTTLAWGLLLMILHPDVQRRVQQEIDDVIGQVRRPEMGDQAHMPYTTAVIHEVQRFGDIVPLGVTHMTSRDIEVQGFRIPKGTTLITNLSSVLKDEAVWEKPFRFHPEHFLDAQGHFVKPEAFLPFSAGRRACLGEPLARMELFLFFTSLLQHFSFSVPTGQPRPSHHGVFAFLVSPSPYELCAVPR
# Chain of Thyrotropin-releasing hormone receptor (Homo sapiens) (P34981 whole entry, looked up): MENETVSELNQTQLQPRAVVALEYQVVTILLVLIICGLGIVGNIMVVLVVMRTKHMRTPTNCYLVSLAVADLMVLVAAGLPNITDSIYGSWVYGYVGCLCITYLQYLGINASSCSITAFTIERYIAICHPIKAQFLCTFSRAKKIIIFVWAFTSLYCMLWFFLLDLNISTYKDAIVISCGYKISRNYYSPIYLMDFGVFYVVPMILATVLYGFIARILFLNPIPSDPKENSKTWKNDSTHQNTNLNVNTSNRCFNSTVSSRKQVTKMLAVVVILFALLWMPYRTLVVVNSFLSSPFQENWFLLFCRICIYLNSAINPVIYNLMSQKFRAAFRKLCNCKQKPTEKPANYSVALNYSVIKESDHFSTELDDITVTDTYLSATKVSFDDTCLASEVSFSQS
# Chain of Nuclear receptor subfamily 1 group I member 2 (Homo sapiens) (O75469 whole entry, looked up): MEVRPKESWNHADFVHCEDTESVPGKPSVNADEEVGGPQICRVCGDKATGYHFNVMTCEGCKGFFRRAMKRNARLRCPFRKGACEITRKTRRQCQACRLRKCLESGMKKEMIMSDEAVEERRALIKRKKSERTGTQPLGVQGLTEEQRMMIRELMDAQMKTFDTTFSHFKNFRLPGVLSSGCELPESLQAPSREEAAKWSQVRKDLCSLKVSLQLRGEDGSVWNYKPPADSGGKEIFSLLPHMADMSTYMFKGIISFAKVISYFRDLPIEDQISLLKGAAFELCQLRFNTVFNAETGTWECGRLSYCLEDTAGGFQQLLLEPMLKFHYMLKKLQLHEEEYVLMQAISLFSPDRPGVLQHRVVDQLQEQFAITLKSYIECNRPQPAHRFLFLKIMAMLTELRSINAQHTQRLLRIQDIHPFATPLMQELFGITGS
# Chain of Progesterone receptor (Homo sapiens) (P06401 whole entry, looked up): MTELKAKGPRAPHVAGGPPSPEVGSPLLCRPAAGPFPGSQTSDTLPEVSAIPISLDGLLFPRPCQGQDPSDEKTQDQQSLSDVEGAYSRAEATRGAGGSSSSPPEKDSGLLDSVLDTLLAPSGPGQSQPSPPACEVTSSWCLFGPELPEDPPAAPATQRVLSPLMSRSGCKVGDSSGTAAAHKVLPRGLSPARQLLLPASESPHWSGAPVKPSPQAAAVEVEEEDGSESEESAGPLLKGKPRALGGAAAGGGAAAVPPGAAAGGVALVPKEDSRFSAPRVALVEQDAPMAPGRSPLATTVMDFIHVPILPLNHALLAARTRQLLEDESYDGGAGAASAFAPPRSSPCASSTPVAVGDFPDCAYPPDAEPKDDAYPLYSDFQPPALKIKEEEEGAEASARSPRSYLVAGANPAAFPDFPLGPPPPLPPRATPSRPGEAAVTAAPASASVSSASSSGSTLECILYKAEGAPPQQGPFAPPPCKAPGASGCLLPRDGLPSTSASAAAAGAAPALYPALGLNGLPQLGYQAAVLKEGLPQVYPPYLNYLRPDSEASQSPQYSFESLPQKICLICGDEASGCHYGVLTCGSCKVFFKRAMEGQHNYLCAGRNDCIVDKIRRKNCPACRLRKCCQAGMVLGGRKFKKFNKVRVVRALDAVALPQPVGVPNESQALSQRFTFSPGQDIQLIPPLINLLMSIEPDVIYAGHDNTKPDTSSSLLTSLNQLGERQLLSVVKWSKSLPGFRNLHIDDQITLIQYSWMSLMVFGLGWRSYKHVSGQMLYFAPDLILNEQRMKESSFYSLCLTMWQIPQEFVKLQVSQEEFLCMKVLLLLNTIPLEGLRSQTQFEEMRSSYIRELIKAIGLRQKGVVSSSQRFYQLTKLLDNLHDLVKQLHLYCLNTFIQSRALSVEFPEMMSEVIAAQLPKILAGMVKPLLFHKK
Structure (SMILES),Potency [1],Potency [2],Potency [3],Potency [4],Potency [5],Potency [6],outcome [7],Potency [8],Potency [9],Potency [10],Potency [11],Potency [12],Potency [13],Potency [14],Potency [15],Potency [16],Potency [17],Potency [18],Potency [19]
CCn1c2ccccc2c2cc([N+](=O)[O-])ccc21,inactive,inactive,inactive,inactive,inactive,inactive,inactive,inactive,inactive,inactive,19.3 µM (active),inactive,–,–,–,–,–,–,–
Nc1ccc(Oc2ccc(Cl)cc2)cc1,inactive,–,–,inactive,inactive,–,–,inactive,inactive,inactive,33.6 µM (active),39.1 µM (active),18.9 µM (active),inactive,–,–,–,–,–
CC1(C)[C@@H](O)CC[C@]2(C)[C@H]3C(=O)C=C4[C@@H]5C[C@@](C)(C(=O)O)CC[C@]5(C)CC[C@@]4(C)[C@]3(C)CC[C@@H]12,inactive,–,–,inactive,inactive,inactive,–,–,inactive,–,inactive,inactive,60.4 µM (active),–,inactive,inactive,inactive,inactive,–
Clc1nnc(Cl)c2ccccc12,inactive,inactive,inactive,inactive,inactive,inactive,–,inactive,inactive,inactive,–,–,–,inactive,–,inactive,–,–,inactive
CN(C)Cc1cc(C(C)(C)C)c(O)c(C(C)(C)C)c1,inactive,inactive,–,inactive,–,–,–,inactive,inactive,inactive,–,–,–,inactive,–,–,–,–,inactive
CC1=CCC(=C(C)C)CC1,inactive,–,inactive,inactive,inactive,–,–,inactive,inactive,inactive,43.3 µM (active),inactive,inactive,inactive,–,inactive,–,–,inactive
C#C[C@]1(OC(C)=O)CC[C@H]2[C@@H]3CCC4=C/C(=N/O)CC[C@@H]4[C@H]3CC[C@@]21CC,inactive,–,–,inactive,inactive,inactive,inactive,inactive,inactive,inactive,29.8 µM (active),–,29.8 µM (active),inactive,–,–,inactive,7.94 µM (active),–
O=S(=O)(O)c1ccc(Nc2nc(Nc3ccc(/C=C/c4ccc(Nc5nc(Nc6ccc(S(=O)(=O)O)cc6)nc(N(CCO)CCO)n5)cc4S(=O)(=O)O)c(S(=O)(=O)O)c3)nc(N(CCO)CCO)n2)cc1,inactive,–,inactive,inactive,inactive,inactive,inactive,inactive,inactive,inactive,inactive,inactive,–,33.1 µM (active),inactive,inactive,–,–,inactive
Cc1ccc(O)c(N)c1,–,–,–,inactive,inactive,inactive,inactive,inactive,inactive,inactive,48.6 µM (active),–,–,inactive,inactive,–,–,–,61.2 µM (active)
CN1CCN(Cc2cc(-c3ccc4[nH]c(=O)oc4c3)co2)[C@@H](c2ccc(F)cc2)C1,–,inactive,–,inactive,inactive,inactive,inactive,inactive,inactive,–,10.5 µM (active),–,46.7 µM (active),inactive,inactive,–,–,–,58.8 µM (active)
C=C(CC)C(=O)c1ccc(OCC(=O)O)c(Cl)c1Cl,inactive,–,inactive,–,inactive,inactive,inactive,inactive,inactive,30.4 µM (active),inactive,25 µM (active) and inactive,–,–,inactive,43 µM (active),–,–,–
Cc1c(C)c([N+](=O)[O-])c(C(C)(C)C)c([N+](=O)[O-])c1C,inactive,–,inactive,inactive,inactive,inactive,inactive,inactive,inactive,inactive,–,inactive,–,inactive,–,inactive,–,–,–
FC(F)(F)c1cccc(Cl)c1,inactive,–,inactive,inactive,inactive,–,–,inactive,inactive,inactive,inactive,inactive,–,inactive,–,inactive,–,–,inactive
Cc1cc(-n2nc3ccc(Cl)cc3n2)c(O)c(C(C)(C)C)c1,–,inactive,inactive,inactive,inactive,–,–,inactive,inactive,inactive,inactive,–,inactive,inactive,–,inactive,inactive,inactive,inactive
Cc1ccc(O)c(O)c1,–,–,–,inactive,inactive,inactive,inactive,inactive,inactive,–,59.4 µM (active),–,42 µM (active),inactive,–,–,–,–,–
CC(=O)c1ccc(C(C)=O)cc1,–,inactive,inactive,inactive,inactive,inactive,inactive,inactive,inactive,inactive,inactive,inactive,inactive,inactive,–,inactive,–,–,inactive
O=S(=O)(O)c1ccccc1/C=C/c1ccc(-c2ccc(/C=C/c3ccccc3S(=O)(=O)O)cc2)cc1,–,–,inactive,inactive,inactive,inactive,inactive,inactive,inactive,inactive,inactive,inactive,–,44.3 µM (active),inactive,–,–,–,–
CC(=O)[C@H]1CC[C@H]2[C@@H]3CCC4=CC(=O)CC[C@]4(C)[C@H]3CC[C@]12C,inactive,–,60.8 µM (active),–,–,–,–,inactive,inactive,inactive,–,15.8 µM (active) and 39.9 µM (active),–,–,54.2 µM (active),inactive,–,–,54.2 µM (active) and 48.6 µM (active)
CN(C)Cc1ccccc1O,–,inactive,inactive,inactive,inactive,inactive,inactive,inactive,inactive,inactive,inactive,inactive,inactive,inactive,inactive,–,–,–,inactive
CN1CCN2c3ccccc3Cc3ccccc3C2C1 (configuration not stated),–,inactive,inactive,inactive,inactive,inactive,inactive,inactive,inactive,inactive,–,–,–,inactive,inactive,inactive,–,–,inactive
C#C[C@]1(OC(C)=O)CC[C@H]2[C@@H]3CCC4=C[C@@H](OC(C)=O)CC[C@@H]4[C@H]3CC[C@@]21C,–,0.0237 µM (active),–,inactive,inactive,–,–,inactive,inactive,inactive,29.8 µM (active),–,–,inactive,–,–,inactive,–,–
Cc1cc(C(C)(C)C)c(O)c(C)c1Cn1c(=O)n(Cc2c(C)cc(C(C)(C)C)c(O)c2C)c(=O)n(Cc2c(C)cc(C(C)(C)C)c(O)c2C)c1=O,inactive,–,inactive,–,inactive,inactive,inactive,inactive,inactive,inactive,–,–,–,inactive,inactive,inactive,–,–,27.3 µM (active)
